“And” between values parts separate entries of the source, which are not always exact repeats. Equal entries are not always repeated. Results filed as inconclusive are left out. The source made the active and inactive calls. Unless noted, calls come from the whole dose curve; as a rule, active = well fitted curve in the direction sought with a large enough effect in the repeat runs; inconclusive = weak or mixed curves; inactive = no such curve, though single readings can be large; an effect the other way counts as inactive or inconclusive.
How the values were obtained:
[1] = qHTS assay to identify aromatase inhibitors - cell viability counter screen (AID 743084);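 note: cells stimulated with testosterone during compound exposure; nearly all actives have a fitted effect of over 55% in size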; note: potency is the fitted concentration of half-maximal effect
[2] = target: Aryl hydrocarbon receptor (Homo sapiens) (UniProt P35869); experiment: qHTS assay to identify small molecule that activate the aryl hydrocarbon receptor (AhR) signaling pathway (AID 743085); note: nearly all actives have a fitted effect of over 15% in size; note: potency is the fitted concentration of half-maximal effect;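 for activation: HG2L7.5c1 human HepG2 liver cells with stably integrated DRE-driven firefly reporter; series mostly up to about 70 µM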
Aryl hydrocarbon receptor (Homo sapiens), sequence (P35869 whole entry, looked up): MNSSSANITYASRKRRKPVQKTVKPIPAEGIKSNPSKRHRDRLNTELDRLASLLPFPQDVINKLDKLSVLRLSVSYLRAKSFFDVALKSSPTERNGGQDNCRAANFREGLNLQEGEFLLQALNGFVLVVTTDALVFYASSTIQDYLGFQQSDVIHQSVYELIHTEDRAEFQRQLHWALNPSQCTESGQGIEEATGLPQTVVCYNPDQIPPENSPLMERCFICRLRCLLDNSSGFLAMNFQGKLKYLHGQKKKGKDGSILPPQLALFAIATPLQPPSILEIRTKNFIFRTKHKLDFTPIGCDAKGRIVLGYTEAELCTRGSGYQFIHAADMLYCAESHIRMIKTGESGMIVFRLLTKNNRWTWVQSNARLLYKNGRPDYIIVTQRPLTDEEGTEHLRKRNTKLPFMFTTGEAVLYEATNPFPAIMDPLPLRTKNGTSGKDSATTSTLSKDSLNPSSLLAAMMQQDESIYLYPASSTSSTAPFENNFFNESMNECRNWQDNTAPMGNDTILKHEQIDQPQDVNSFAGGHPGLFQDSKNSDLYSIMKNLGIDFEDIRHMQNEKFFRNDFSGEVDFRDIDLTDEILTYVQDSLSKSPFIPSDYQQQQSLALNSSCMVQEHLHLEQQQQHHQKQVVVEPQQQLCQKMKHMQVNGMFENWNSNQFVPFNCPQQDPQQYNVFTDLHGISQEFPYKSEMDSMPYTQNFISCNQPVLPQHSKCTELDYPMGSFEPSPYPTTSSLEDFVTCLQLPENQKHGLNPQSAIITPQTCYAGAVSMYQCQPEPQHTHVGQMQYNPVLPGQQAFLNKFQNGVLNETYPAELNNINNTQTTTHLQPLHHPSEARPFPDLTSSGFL
In short: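 Reporter assay in engineered HepG2 line HG2L7.5c1, whose plasmid carries twenty dioxin responsive elements upstream of firefly luciferase. Treatment lasted 24 h at 37C; ONE-Glo luminescence gauged induction.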

[3] = qHTS assay to identify small molecule that activate the aryl hydrocarbon receptor (AhR) signaling pathway - cell viability counter screen (AID 743086); note: nearly all actives have a fitted effect of over 45% in size; note: potency is the fitted concentration of half-maximal effect
In short: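 HepG2-AhR-luc (HG2L7.5c1) cells, 4000/well, were preincubated 5 h at 37C, exposed to compound in qHTS format for 24 hr at 37C, then given CellTiter-Fluor for 30 min; viability was read as fluorescence in the reporter wells.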

[4] = qHTS assay to identify small molecule antagonists of the peroxisome proliferator-activated receptor gamma (PPARg) signaling pathway - cell viability counter screen (AID 743194); note: nearly all actives have a fitted effect of over 55% in size; note: potency is the fitted concentration of half-maximal effect
In short: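 PPARg-UAS-bla HEK293H cells were plated, rested 5 h at 37 C, then treated with compounds plus rosiglitazone (50 nM final) for 17 h at 37 C; viability was then read by CellTiter-Glo luminescence after 30 min at room temperature.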

[5] = qHTS assay for small molecule agonists of the antioxidant response element (ARE) signaling pathway - cell viability counter screen (AID 743203; calls by dose curve; note: nearly all actives have a fitted effect of over 55% in size; note: potency is the fitted concentration of half-maximal effect)
In short: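 ATP content via CellTiter-Glo luminescence served as the viability measure. Cells: ARE-bla HepG2, 2,000 per well. Exposure: 16 hrs, 37C/5% CO2.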

[6] = qHTS assay for small molecule activators of the heat shock response signaling pathway - cell viability counter screen (AID 743209); note: nearly all actives have a fitted effect of over 50% in size; note: potency is the fitted concentration of half-maximal effect
In short: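 Compounds dissolved in DMSO were added to overnight-plated HSE-bla HeLa cells and left 5 h at 37 C. Cell viability was quantified by luminescence using CellTiter-Glo.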

[7] = qHTS assay for small molecule activators of the heat shock response signaling pathway (AID 743210; active = well fitted activation curve with a large enough effect in the signal ratio in the repeat runs, with a control signal flat, not every such curve was filed as active; the % refers to the signal ratio;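 note: HeLa cells with beta-lactamase reporter driven by heat shock elements; series mostly up to about 63 µM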)
In short: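 Activation of heat shock element-controlled beta-lactamase expression is measured in HeLa cells by LiveBLAzer FRET fluorescence, with compound exposure lasting 5 h at 37 C and substrate loading 2.5 h at room temperature.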

[8] = target: Peroxisome proliferator-activated receptor gamma (Homo sapiens) (UniProt P37231); experiment: qHTS assay to identify small molecule antagonists of the peroxisome proliferator-activated receptor gamma (PPARg) signaling pathway (AID 743191; calls by dose curve; note: potency is the fitted concentration of half-maximal effect; nearly all actives have a fitted effect of over 30% in size)
Peroxisome proliferator-activated receptor gamma (Homo sapiens), sequence (P37231 whole entry, looked up): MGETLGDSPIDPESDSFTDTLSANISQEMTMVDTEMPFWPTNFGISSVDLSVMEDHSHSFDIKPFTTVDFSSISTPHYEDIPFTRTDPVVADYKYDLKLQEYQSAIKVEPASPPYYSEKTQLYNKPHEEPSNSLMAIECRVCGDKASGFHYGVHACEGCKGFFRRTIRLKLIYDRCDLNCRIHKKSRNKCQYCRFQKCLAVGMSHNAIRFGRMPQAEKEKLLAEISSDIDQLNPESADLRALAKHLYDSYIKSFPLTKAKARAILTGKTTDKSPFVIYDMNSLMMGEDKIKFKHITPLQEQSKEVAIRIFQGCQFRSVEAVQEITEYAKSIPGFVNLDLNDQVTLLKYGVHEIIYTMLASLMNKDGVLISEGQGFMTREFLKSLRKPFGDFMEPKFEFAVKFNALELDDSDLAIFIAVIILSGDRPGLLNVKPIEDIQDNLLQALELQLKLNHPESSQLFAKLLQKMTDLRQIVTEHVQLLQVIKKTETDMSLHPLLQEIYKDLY
In short: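 GeneBLAzer PPARg UAS-bla HEK293H cells carrying a UAS-driven beta-lactamase reporter were plated at 3000 cells/well, preincubated 5 h at 37C, then given compound for 17 h at 37C; LiveBLAzer B/G FRET substrate was read after 1 h at room temperature.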

[9] = target: Peroxisome proliferator-activated receptor gamma (Homo sapiens) (UniProt P37231); experiment: qHTS assay to identify small molecule agonists of the peroxisome proliferator-activated receptor gamma (PPARg) signaling pathway (AID 743094; active = well fitted activation curve with a large enough effect in the signal ratio in the repeat runs, not every such curve was filed as active; the % refers to the signal ratio; note: potency is the fitted concentration of half-maximal effect)
In short: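 Agonism was assessed in a beta-lactamase reporter system, HEK293H cells with a stably integrated UAS-bla construct under PPARg control; the 17 h treatment at 37C preceded a 1 h room-temperature FRET substrate read.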

[10] = qHTS assay for small molecule agonists of the antioxidant response element (ARE) signaling pathway (AID 743202; active = well fitted activation curve with a large enough effect in the signal ratio in the repeat runs, not every such curve was filed as active; the % refers to the signal ratio; note: potency is the fitted concentration of half-maximal effect)
In short: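 Steps: seed ARE-bla HepG2 cells (2,000/well); incubate 5 h at 37 C; add compounds by pin tool; incubate 16 h at 37 C; add FRET substrate; read fluorescence after 2 h at RT.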

Measured: Potency

CC(C)(O)c1ccc(CNC(=O)c2cccnc2Oc2ccc3nonc3c2)cc1
inactive: [1] | [2] | [3] | [4] | [5] | [6] | [7]

CN1CCCC(CC2c3ccccc3Sc3ccccc32)C1 (stereo not given)
inactive: [1] | [2] | [6] | [7]
active: [8] 10.6 µM | [4] 16.8 µM

C[C@@H]1CN(CCCn2c3ccccc3c3ccccc32)C[C@H](C)N1
active: [2] 26.6 µM | [4] 23.7 µM | [5] 26.6 µM
inactive: [1] | [6] | [7]

O=c1[nH]c2ccc(Cl)cc2o1
inactive: [1] | [2] | [3] | [4] | [6] | [7]

Cc1cccc(N(C)C(=S)Oc2ccc3c(c2)CCC3)c1
inactive: [1] | [2] | [9] | [5] | [6] | [7]

O=C(O)CCCCCCCCCCCBr
inactive: [1] | [2] | [3] | [4] | [5] | [6] | [7]

Oc1cccc(Nc2ccccc2)c1
inactive: [1] | [2] | [3] | [4] | [5] | [6] | [7]

CCC1(CO)COCOC1
inactive: [1] | [2] | [3] | [4] | [5] | [6]

CCOC(=O)c1ccc(C#Cc2ccc3c(c2)C(C)(C)CCS3)nc1
inactive: [1] | [2] | [3] | [4] | [5] | [6]
active: [10] 26.6 µM

CCOc1cccc(-n2cc(C(=O)N3CCN(c4cc(C(=O)O)c5ccccc5c4)CC3)nc2-c2ccc(C)cc2)c1
active: [10] 9.25 µM
inactive: [1] | [2] | [3] | [6]

CC1(C)[C@H](C(=O)O)N2C(=O)C[C@H]2S1(=O)=O
inactive: [1] | [2] | [3] | [4] | [5] | [6] | [7]

C/C=C(/C(=C/C)c1ccc(O)cc1)c1ccc(O)cc1
active: [8] 29.8 µM | [10] 15 µM
inactive: [1] | [2] | [9] | [6]

COc1cc(C(=O)NC2CCN(C)CC2)ccc1Nc1ncc2c(n1)N(C1CCCC1)CC(F)(F)C(=O)N2C
inactive: [2] | [9] | [7]
active: [1] 25 µM | [5] 28.1 µM

CCCCCCCCOc1ccc(C(=O)O)cc1
inactive: [1] | [2] | [3] | [4] | [5]

CC1(CN2CCC(n3c(=O)[nH]c4ccccc43)CC2)OCc2ccccc2-n2cccc21 (stereo not given)
active: [5] 33.5 µM
inactive: [1] | [2] | [3] | [6] | [7]

Cc1cc(=O)c2c(O)c3c(O)cc(=O)c4c3c3c(cc(O)c1c23)C(C)(C)C=4O
inactive: [1] | [3]

O=[N+]([O-])c1cc(C2CCCCC2)c(O)c([N+](=O)[O-])c1
active: [1] 17.2 µM | [3] 30.5 µM | [5] 24.3 µM
inactive: [2] | [6]

Cc1ccc(Cl)c(Nc2ccccc2C(=O)O)c1Cl
inactive: [1] | [2] | [3] | [4] | [10] | [5] | [7]

O=C1c2ccccc2C(=O)N1CCc1noc(-c2ccc(CN3CCCCCC3)s2)n1
active: [2] 6.29 µM | [10] 6.29 µM
inactive: [1] | [9] | [4] | [6] | [7]

Clc1ccc(Nc2nnc(Cc3ccncc3)c3ccccc23)cc1
active: [2] 1.5 µM and 841 nM | [10] 21.1 µM
inactive: [1] | [9] | [6] | [7]

O=C1c2ccccc2C(=O)c2c(O)c(O)cc(O)c21
inactive: [9] | [4] | [5] | [6] | [7]
active: [1] 27.3 µM | [2] 10.9 µM

CCCCCCNC(=O)n1cc(F)c(=O)[nH]c1=O
inactive: [1] | [2] | [3] | [4] | [5] | [6] | [7]

CC(CO)CO
inactive: [1] | [2] | [3] | [10] | [5] | [6] | [7]

CCCCCCCCCCCCCCN(CCO)CCO
inactive: [2] | [3]
active: [1] 43.3 µM | [4] 43.6 µM | [5] 61.1 µM | [6] 24.5 µM

N#CCCN(CCO)CCO
inactive: [1] | [2] | [3] | [4] | [5] | [6] | [7]

CCOc1ccccc1O[C@H](c1ccccc1)[C@H]1CNCCO1
inactive: [1] | [2] | [9] | [6] | [7]

NC1[C@H]2CN(c3nc4c(cc3F)c(=O)c(C(=O)O)cn4-c3ccc(F)cc3F)C[C@@H]12 (stereo not given in full)
inactive: [1] | [2] | [4] | [6] | [7]
active: [9] 23.9 µM | [10] 8.41 µM

Reference: PubChem BioAssay (Tox21)
